According to PMC7862700, “An all-to-all approach to the identification of sequence-specific readers for epigenetic DNA modifications on cytosine”:

Key:
Experiment in all cases: DAPPL (digital affinity profiling via proximity ligation, sequencing); 10 mM Tris-HCl pH 7.5, 50 mM NaCl, 1 mM DTT, 4% glycerol, room temperature, 30 min; GST-TFs on glutathione beads, 16-mer random dsDNA library, 0.1% formaldehyde crosslink after washing; high values mean tight binding
FEV = target: T1, FEV (Homo sapiens, UniProt Q99581 1-238); conditions: protein: recombinant; tags: N-terminal GST; dsDNA, one strand shown
T1 sequence: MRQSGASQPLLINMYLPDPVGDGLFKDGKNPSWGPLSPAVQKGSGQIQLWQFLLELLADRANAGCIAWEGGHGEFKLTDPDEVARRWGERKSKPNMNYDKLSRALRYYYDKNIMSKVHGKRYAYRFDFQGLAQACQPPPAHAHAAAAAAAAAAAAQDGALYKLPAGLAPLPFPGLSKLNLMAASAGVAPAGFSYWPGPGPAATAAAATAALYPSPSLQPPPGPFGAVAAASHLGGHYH
Outline: (§1)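 The binding signal reported is, for every hexamer, its read frequency for a factor over its read frequency for the tag-only sample. Reads came from pools of yeast-expressed, GST-fused human transcription factors on glutathione beads, barcoded with DNA and mixed with that sample, which were incubated with 200 nmole of a random double-stranded 16-mer DNA library in Tris/NaCl/DTT/glycerol buffer at room temperature for 30 min. After washing, the pools were crosslinked with 0.1% formaldehyde, proximity-ligated with BsaI/T4 ligase for 1 h at 37 °C, PCR-amplified and sequenced on an Illumina NextSeq500.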

ETV5 = ETV5 (Homo sapiens, UniProt P41161 1-510); conditions: protein: recombinant; tags: N-terminal GST; dsDNA, one strand shown
Outline: as §1

HSF1 = HSF1 (Homo sapiens, UniProt Q00613 1-529); conditions: protein: recombinant; tags: N-terminal GST; chain copies: 3; dsDNA, one strand shown
Outline: as §1

SPIC = target: T2, SPIC (Homo sapiens, UniProt Q8N5J4 1-248); conditions: protein: recombinant; tags: N-terminal GST; dsDNA, one strand shown
T2 sequence: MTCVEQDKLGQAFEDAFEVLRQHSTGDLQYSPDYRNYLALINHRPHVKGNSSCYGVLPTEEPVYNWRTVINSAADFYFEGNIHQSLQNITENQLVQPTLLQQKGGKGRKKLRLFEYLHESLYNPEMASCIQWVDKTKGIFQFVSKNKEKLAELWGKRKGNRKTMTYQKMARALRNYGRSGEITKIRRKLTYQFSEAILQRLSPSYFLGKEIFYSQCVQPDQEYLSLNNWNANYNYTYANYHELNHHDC
Outline: as §1

ELF4 = ELF4 (Homo sapiens, UniProt Q99607 1-663); conditions: protein: recombinant; tags: N-terminal GST; dsDNA, one strand shown
Outline: as §1

ELK4 = target: T3, ELK4 (Homo sapiens, UniProt P28324-2 1-405); conditions: protein: recombinant; tags: N-terminal GST; dsDNA, one strand shown
T3 sequence: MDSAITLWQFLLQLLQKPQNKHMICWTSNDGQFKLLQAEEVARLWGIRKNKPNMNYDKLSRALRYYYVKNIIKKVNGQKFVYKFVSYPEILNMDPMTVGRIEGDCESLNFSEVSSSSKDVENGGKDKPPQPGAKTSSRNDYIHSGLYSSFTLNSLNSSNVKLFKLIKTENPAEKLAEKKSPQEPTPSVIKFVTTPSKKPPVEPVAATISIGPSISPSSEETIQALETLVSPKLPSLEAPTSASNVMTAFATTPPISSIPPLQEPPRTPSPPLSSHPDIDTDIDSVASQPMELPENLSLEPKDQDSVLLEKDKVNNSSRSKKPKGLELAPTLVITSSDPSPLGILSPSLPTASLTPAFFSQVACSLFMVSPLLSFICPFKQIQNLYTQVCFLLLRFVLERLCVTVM
Outline: as §1

ETV2 = target: T4, ETV2 (Homo sapiens, UniProt O00321 1-342); conditions: protein: recombinant; tags: N-terminal GST; dsDNA, one strand shown
T4 sequence: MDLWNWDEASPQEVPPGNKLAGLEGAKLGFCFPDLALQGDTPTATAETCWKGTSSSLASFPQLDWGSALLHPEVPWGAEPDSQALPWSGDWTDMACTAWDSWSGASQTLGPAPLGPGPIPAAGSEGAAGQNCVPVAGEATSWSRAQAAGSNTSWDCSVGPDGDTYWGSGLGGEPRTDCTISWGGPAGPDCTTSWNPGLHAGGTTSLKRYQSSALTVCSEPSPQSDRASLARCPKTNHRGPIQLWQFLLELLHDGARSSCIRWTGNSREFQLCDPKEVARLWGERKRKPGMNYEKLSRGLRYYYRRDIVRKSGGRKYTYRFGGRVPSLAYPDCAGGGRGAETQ
Outline: as §1

ELF3 = target: T5, ELF3 (Homo sapiens, UniProt P78545 1-371); conditions: protein: recombinant; tags: N-terminal GST; dsDNA, one strand shown
T5 sequence: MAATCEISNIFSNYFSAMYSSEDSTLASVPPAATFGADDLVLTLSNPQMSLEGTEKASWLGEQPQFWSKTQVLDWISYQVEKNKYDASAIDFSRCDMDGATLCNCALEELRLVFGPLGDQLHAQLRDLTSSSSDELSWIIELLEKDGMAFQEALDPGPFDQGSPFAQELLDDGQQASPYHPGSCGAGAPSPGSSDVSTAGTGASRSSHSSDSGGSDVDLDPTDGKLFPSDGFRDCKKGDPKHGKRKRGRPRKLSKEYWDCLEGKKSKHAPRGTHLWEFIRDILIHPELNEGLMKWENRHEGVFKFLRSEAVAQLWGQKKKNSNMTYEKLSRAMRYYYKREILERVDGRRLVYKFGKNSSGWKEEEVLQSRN
Outline: as §1

CRX = CRX (Homo sapiens, UniProt O43186 1-299); conditions: protein: recombinant; tags: N-terminal GST; dsDNA, one strand shown
Outline: as §1

ETV1 = ETV1 (Homo sapiens, UniProt P50549 1-477); conditions: protein: recombinant; tags: N-terminal GST; dsDNA, one strand shown
Outline: as §1

ERF = target: T6, ERF (Homo sapiens, UniProt P50548 1-548); conditions: protein: recombinant; tags: N-terminal GST; dsDNA, one strand shown
T6 sequence: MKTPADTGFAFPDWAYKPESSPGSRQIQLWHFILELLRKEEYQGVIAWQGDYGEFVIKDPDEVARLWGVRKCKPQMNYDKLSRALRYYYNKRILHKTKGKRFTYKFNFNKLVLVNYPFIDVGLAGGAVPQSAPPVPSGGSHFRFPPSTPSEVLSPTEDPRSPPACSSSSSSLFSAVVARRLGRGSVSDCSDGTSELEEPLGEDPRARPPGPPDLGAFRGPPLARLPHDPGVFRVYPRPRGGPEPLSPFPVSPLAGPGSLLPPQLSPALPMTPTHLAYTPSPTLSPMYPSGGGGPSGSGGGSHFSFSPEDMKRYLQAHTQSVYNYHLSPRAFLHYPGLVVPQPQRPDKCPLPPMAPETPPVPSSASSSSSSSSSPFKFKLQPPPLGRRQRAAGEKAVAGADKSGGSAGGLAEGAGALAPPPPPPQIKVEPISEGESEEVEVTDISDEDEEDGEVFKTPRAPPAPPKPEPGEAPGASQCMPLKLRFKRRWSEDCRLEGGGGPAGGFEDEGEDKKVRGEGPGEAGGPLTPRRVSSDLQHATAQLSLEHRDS
Outline: as §1

ETV3L = target: T7, ETV3L (Homo sapiens, UniProt Q6ZN32 1-361); conditions: protein: recombinant; tags: N-terminal GST; dsDNA, one strand shown
T7 sequence: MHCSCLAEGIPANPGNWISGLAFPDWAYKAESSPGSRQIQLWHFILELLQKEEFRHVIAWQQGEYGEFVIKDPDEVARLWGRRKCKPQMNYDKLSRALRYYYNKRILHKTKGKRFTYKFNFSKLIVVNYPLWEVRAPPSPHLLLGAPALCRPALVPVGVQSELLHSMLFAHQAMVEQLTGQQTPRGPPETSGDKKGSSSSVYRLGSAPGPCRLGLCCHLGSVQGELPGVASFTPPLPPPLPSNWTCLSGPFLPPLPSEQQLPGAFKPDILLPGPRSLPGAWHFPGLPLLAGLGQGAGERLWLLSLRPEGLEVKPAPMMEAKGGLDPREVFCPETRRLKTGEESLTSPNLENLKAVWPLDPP
Outline: as §1

ETS2 = target: T8, ETS2 (Homo sapiens, UniProt P15036 1-469); conditions: protein: recombinant; tags: N-terminal GST; dsDNA, one strand shown
T8 sequence: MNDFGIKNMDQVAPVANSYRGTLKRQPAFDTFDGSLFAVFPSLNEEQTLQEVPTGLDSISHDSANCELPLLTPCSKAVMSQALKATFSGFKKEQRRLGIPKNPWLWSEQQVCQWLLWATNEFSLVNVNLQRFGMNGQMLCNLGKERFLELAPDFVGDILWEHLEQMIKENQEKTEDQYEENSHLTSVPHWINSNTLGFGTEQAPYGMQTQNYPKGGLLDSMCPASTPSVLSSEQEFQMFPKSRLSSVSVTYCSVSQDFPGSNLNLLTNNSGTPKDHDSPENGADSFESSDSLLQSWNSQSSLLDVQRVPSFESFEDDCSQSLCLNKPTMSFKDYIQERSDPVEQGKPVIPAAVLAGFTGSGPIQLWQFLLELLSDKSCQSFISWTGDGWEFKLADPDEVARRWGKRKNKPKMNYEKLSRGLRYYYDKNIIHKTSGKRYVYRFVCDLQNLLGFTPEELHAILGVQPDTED
Outline: as §1

SPDEF = target: T9, SPDEF (Homo sapiens, UniProt O95238 1-335); conditions: protein: recombinant; tags: N-terminal GST; dsDNA, one strand shown
T9 sequence: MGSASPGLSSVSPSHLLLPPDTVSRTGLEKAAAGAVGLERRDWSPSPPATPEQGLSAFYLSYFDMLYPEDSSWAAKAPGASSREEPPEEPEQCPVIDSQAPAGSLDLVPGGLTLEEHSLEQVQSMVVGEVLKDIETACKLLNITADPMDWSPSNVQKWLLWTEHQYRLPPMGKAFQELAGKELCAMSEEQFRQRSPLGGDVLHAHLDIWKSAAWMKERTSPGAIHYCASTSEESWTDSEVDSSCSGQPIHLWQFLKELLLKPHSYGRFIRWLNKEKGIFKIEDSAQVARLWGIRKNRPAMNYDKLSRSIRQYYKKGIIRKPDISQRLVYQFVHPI
Outline: as §1

ETV7 = target: T10, ETV7 (Homo sapiens, UniProt Q9Y603 1-341); conditions: protein: recombinant; tags: N-terminal GST; dsDNA, one strand shown
T10 sequence: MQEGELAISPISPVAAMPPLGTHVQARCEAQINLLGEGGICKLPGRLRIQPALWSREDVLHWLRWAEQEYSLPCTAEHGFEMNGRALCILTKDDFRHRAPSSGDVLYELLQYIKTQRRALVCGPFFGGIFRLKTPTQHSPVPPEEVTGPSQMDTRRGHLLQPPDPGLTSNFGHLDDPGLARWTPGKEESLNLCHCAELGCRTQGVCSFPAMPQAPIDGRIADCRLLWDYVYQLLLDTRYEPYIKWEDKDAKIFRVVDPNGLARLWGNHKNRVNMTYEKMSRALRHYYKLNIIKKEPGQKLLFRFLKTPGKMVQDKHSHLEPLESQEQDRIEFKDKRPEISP
Outline: as §1

ELF5 = target: T11, ELF5 (Homo sapiens, UniProt Q9UKW6-2 1-255); conditions: protein: recombinant; tags: N-terminal GST; dsDNA, one strand shown
T11 sequence: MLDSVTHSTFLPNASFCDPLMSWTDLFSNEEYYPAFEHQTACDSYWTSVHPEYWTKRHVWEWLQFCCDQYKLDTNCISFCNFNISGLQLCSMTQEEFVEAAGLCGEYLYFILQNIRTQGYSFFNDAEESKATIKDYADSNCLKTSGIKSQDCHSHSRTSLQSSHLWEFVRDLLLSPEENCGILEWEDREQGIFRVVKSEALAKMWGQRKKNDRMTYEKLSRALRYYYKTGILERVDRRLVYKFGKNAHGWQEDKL
Outline: as §1

ETV3 = target: T12, ETV3 (Homo sapiens, UniProt P41162-2 1-143); conditions: protein: recombinant; tags: N-terminal GST; dsDNA, one strand shown
T12 sequence: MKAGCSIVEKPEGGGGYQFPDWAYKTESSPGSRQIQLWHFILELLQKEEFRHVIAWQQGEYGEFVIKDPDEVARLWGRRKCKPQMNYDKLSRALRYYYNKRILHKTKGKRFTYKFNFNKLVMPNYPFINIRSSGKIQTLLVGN
Outline: as §1

ETV6 = ETV6 (Homo sapiens, UniProt P41212 1-452); conditions: protein: recombinant; tags: N-terminal GST; dsDNA, one strand shown
Outline: as §1

Chain of ETV6 (P41212 whole entry): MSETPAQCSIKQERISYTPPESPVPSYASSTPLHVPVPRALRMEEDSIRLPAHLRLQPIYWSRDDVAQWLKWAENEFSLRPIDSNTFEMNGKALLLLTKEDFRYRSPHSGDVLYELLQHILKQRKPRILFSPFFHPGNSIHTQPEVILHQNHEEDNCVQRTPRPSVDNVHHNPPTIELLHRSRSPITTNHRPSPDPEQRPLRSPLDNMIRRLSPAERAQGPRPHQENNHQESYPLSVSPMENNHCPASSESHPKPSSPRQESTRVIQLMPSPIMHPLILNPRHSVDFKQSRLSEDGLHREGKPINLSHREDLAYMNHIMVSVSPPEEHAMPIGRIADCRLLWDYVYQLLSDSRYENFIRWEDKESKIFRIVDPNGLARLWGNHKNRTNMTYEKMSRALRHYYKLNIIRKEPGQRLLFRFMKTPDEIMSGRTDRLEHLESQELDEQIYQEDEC
Chain of CRX (O43186 whole entry): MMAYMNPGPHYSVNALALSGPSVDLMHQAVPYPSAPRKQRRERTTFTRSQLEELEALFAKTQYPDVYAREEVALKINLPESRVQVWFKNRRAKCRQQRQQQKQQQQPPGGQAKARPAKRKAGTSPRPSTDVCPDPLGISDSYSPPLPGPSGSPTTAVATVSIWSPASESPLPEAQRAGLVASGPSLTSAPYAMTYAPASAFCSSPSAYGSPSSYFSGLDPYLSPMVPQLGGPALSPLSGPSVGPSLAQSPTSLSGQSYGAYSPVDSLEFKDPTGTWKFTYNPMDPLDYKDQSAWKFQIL
Chain of ETV5 (P41161 whole entry): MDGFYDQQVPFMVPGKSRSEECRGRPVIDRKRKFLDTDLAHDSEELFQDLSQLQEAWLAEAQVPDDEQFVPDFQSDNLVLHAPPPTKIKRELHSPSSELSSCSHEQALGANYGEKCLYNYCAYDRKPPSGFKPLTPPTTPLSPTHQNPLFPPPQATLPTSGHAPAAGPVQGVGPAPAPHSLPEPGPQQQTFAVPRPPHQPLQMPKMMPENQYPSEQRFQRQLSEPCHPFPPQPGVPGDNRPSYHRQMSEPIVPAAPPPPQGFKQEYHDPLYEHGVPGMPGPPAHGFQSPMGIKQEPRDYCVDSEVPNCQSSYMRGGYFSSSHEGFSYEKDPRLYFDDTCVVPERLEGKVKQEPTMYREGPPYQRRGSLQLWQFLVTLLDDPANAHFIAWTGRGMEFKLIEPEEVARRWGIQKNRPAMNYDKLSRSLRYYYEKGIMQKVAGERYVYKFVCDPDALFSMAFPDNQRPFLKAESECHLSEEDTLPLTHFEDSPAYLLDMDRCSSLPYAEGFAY
Chain of ETV1 (P50549 whole entry): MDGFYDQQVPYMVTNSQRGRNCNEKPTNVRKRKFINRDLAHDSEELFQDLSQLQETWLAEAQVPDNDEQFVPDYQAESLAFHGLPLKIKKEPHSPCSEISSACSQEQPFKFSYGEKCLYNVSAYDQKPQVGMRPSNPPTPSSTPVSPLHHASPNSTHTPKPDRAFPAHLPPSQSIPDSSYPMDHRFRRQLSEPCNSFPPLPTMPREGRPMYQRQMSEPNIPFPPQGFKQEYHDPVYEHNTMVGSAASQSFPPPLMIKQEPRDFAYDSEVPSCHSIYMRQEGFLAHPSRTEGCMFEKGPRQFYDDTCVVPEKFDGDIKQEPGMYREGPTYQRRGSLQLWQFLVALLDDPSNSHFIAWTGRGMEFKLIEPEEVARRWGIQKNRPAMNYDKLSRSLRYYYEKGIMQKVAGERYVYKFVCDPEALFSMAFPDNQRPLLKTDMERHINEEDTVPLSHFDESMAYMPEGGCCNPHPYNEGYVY
Chain of HSF1 (Q00613 whole entry): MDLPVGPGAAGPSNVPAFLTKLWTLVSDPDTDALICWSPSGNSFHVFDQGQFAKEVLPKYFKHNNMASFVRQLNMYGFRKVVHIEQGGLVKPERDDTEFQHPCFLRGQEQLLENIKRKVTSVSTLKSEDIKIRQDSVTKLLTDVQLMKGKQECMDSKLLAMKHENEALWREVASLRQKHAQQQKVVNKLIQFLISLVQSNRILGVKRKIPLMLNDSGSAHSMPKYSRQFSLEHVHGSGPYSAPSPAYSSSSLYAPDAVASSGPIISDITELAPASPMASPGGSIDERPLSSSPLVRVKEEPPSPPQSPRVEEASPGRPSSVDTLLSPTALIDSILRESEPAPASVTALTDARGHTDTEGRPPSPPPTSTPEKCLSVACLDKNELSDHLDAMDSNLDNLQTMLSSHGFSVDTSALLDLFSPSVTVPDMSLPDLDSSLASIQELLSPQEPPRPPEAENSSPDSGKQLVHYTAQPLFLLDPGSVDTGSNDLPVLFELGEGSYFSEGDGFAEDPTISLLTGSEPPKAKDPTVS
Chain of ELF4 (Q99607 whole entry): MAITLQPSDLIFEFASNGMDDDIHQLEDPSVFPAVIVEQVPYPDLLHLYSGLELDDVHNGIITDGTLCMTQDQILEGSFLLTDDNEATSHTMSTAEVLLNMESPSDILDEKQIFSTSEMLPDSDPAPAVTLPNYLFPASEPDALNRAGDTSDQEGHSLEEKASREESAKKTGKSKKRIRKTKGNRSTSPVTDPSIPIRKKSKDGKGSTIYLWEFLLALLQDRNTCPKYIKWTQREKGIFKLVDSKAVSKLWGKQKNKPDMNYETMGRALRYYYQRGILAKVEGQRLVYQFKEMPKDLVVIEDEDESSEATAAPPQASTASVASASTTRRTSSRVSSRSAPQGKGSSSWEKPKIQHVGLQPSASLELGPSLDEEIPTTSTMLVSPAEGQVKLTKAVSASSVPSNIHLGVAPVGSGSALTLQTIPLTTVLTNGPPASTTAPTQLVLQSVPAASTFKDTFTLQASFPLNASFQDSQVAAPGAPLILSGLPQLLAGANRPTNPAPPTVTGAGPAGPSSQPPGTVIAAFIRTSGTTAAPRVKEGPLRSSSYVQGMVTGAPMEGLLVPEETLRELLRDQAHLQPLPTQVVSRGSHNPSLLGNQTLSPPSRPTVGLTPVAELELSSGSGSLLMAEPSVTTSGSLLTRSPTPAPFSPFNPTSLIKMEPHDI

ACGTAA
binding signal (FEV): 1.07 fold enrichment (6-mer frequency, TF over GST control) | binding signal (ETV5): 1.16 fold enrichment (6-mer frequency, TF over GST control) | binding signal (HSF1): 1.17 fold enrichment (6-mer frequency, TF over GST control) | binding signal (SPIC): 1.12 fold enrichment (6-mer frequency, TF over GST control) | binding signal (ELF4): 1.14 fold enrichment (6-mer frequency, TF over GST control) | binding signal (ELK4): 1.12 fold enrichment (6-mer frequency, TF over GST control) | binding signal (ETV2): 1.12 fold enrichment (6-mer frequency, TF over GST control) | binding signal (ELF3): 1.07 fold enrichment (6-mer frequency, TF over GST control) | binding signal (CRX): 1.27 fold enrichment (6-mer frequency, TF over GST control) | binding signal (ETV1): 1.12 fold enrichment (6-mer frequency, TF over GST control) | binding signal (ERF): 1.12 fold enrichment (6-mer frequency, TF over GST control) | binding signal (ETV3L): 1.09 fold enrichment (6-mer frequency, TF over GST control) | binding signal (ETS2): 1.08 fold enrichment (6-mer frequency, TF over GST control) | binding signal (SPDEF): 1.11 fold enrichment (6-mer frequency, TF over GST control) | binding signal (ETV7): 1.08 fold enrichment (6-mer frequency, TF over GST control) | binding signal (ELF5): 1.09 fold enrichment (6-mer frequency, TF over GST control) | binding signal (ETV3): 1.17 fold enrichment (6-mer frequency, TF over GST control) | binding signal (ETV6): 1.07 fold enrichment (6-mer frequency, TF over GST control)
